According to PubChem BioAssay AID624330 (Southern Research Specialized Biocontainment Screening …, 2012):
The whole screen tested about 340,000 compounds, of which about 2,100 (0.62%) were called active.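 The calls were made as follows: active = first-screen hits whose inhibition reached a set limit at any dose in the follow-up dose series; inconclusive = inhibition above the set first-screen limit but never retested; inactive = the rest.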 The list is a sample of the results. Results with a measured potency or affinity are listed apart.

target: Rac GTPase-activating protein 1 (Homo sapiens) (UniProt Q9H0H5); assay: blockers of MgcRacGAP-driven Rac1 GTP hydrolysis – biochemical, ADP Hunter fluorescence, primary and confirmatory, confirmation (AID 624330); details: MgcRacGAP-stimulated Rac1 GTP hydrolysis, at 30 µM, active compounds read high, GST-tagged Rac1 F28L mutant substrate;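 also: fluorescence reports GDP produced by GAP-driven GTP hydrolysis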
Sequence (Q9H0H5 whole entry, looked up): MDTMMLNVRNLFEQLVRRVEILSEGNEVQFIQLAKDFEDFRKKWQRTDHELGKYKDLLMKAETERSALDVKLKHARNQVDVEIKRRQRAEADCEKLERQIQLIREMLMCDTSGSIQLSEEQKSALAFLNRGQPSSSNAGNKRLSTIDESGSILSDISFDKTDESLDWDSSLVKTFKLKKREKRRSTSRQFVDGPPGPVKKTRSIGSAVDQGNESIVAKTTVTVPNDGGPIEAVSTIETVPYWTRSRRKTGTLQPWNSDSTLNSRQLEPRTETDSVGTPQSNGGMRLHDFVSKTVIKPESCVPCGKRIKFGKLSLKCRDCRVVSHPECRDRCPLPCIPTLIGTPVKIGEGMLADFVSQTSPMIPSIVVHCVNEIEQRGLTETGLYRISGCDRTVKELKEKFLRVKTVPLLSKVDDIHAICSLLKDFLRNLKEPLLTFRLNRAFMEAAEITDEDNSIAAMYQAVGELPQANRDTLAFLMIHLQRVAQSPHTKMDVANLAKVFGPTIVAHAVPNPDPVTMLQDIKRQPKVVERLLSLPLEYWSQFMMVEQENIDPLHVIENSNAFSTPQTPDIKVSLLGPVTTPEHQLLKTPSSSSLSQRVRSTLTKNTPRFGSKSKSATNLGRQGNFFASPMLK

inhibition, inactive:
CCOc1ccccc1C(C(=O)NC1CCCC1)N(Cc1ccco1)C(=O)CNC(=O)c1ccco1 (centres undefined) 5.39%, O=C(CN1c2ccccc2Sc2ccccc21)NNC(=S)Nc1ccc(Cl)cc1 15.4%, CCOC(=O)C(CO)(NC(C)=O)C(=O)OCC 3.77%, COc1ccccc1OCc1cc(C(=O)N2CC3C[C@@H]4CC2C[C@H](C3)C4)no1 3.59%, CCOc1ccccc1NC(=O)C(OC(=O)C1CC1)c1ccccc1 (centres undefined) -2.99%, CCC(C(=O)Nc1cccc(C(F)(F)F)c1)c1ccccc1 (centres undefined) 17.9%, CCOc1ccccc1NC(=O)C(NCCc1ccc(OC)cc1)c1ccccc1 (centres undefined) -0.19%, CCOc1ccccc1NC(=O)C(NCC1CCCCC1)c1ccccc1 (centres undefined) 4.44%, CCOc1ccccc1NC(=O)C(OC(=O)c1ccccc1)c1ccccc1 (centres undefined) 12.2%, CN(C)CCNC(C(=O)Nc1cc(Cl)cc(Cl)c1)c1ccccc1 (centres undefined) 5.37%, CC(NC(=O)c1ccco1)C(=O)N1CCCCC1 (centres undefined) 3.98%, O=C(COC(=O)c1cccnc1Cl)NC1CCCCC1 4.82%, CC(C)Cc1cc(C(=O)N2CCN(c3ccc(F)cc3)CC2)no1 0.62%, COc1cccc(C(=O)NC(=S)Nc2ccccc2N2CCOCC2)c1 6.71%, COc1ccc(C)cc1S(=O)(=O)N1CCC(C(=O)NCCc2ccccc2)CC1 14.5%, COC(=O)c1ccc(Cl)c(NC(=O)CSc2nnc(-c3ccncc3)o2)c1 4.07%, OC1CCN(Cc2cn(Cc3ccccc3)nc2-c2cc3ccccc3o2)CC1 5.47%, O=C(Nc1ccc(Cl)cc1)Nc1nnc(CSCc2ccccc2Cl)s1 12.1%, CN(C(=O)COc1ccccc1)c1ccc([N+](=O)[O-])cc1 7.5%, Cc1ccccc1OCCNC(=O)c1ccco1 3.61%, Cc1ccc(C(=O)NCC(C)NC(=O)c2ccc(C)c(C)c2)cc1C (centres undefined) 4.02%, CCOc1ccc(N2CC(C(=O)NCc3ccco3)CC2=O)cc1 (centres undefined) -1.21%, Cc1onc(-c2ccccc2)c1C(=O)NC(=S)NNC(=O)c1ccncc1 0.31%, CCCN(C(=O)Cc1csc(-c2ccccc2)n1)C1CCS(=O)(=O)C1 (centres undefined) 4.87%, CCOC(=O)c1c(NC(=O)CSc2cccc[n+]2[O-])sc(C(=O)Nc2ccccc2)c1C 7.58%, CCOC(=O)c1c(NC(=O)CN2CCN(C)CC2)sc(C(=O)Nc2ccccc2)c1C 8.53%, CCOc1ccc(S(=O)(=O)Nc2ccccc2C(=O)Nc2ccccc2N2CCOCC2)cc1 1.24%, Cc1ccc(OC(=O)c2cccc(S(=O)(=O)N3CCN(C)CC3)c2)c(Br)c1 10%, CCOc1ccc(C2NC(=O)C(C#N)=C(S)N2c2ccc(C)cc2)cc1OC (centres undefined) 51%, COc1ccc(N2C(S)=C(C#N)C(=O)NC2c2ccc(OC)c(OC)c2)cc1 (centres undefined) 29%, Cc1cc(C)c2[nH]c(=O)c(CN(CC3CCCO3)C(=S)NCc3ccco3)cc2c1 (centres undefined) 10.7%, CN(CC(=O)Nc1ccc(S(=O)(=O)N2CCCC2)cc1)Cc1cccc(Cl)c1Cl 4.27%, Cc1ccc(CN2CC(C(=O)Nc3nc(C)cs3)CC2=O)cc1 (centres undefined) -0.43%, CCn1c2ccccc2c2cc(NC(=O)CN3CCCC3)ccc21 5.72%, COc1ccc(OCC#CCNC(C)(C)C)cc1 18%, CC(C)NCC(O)COCCOc1ccc(Cl)cc1 (centres undefined) -1.4%, OC(COc1ccc(Cl)cc1)CN1CCCCC1 (centres undefined) -6.24%, Clc1ccc(OCCCCN2CCCCC2)cc1 28.9%, CN(C)CCCNc1ncnc2oc(-c3ccccc3)c(-c3ccccc3)c12 10.3%, COc1ccccc1NC(=O)Cn1c(C)nc2c(sc(=S)n2Cc2ccco2)c1=O 8.75%, COC(=O)[C@H]1C[C@H]1[C@@H](NC(=O)c1ccc[nH]1)c1ccccc1 -1.4%, CC(=O)c1ccc(N2CCN(CC(=O)NCc3ccccc3)CC2)cc1 6.75%, CN(Cc1ccccc1)c1nc2c(c(=O)[nH]c(=O)n2C)n1CCOc1ccccc1 13.5%, Cc1ccc2c(nc3s/c(=C\c4ccc(-c5ccccc5C(=O)O)o4)c(=O)n32)c1C 19.4%, O=c1/c(=C/c2ccccn2)sc2nc3ccccc3n12 6.92%, CC1(C)OC(=O)C(=CNCCc2ccc(O)cc2)C(=O)O1 17.2%, CC1(C)CC(=O)C(N=Nc2ccc(-c3ccccc3)cc2)=C(O)C1 9.24%, O=C(Cn1nnc(-c2ccc(Cl)cc2)n1)NC1CCS(=O)(=O)C1 (centres undefined) 9.8%, O=C1c2ccc([N+](=O)[O-])cc2S(=O)(=O)N1Cc1ccccc1 11.7%, O=[N+]([O-])c1ccc(S(=O)Cc2ccccc2)c([N+](=O)[O-])c1 (centres undefined) 4.1%, N#Cc1c(N)n(Cc2ccccc2)c(=O)c2cc([N+](=O)[O-])ccc12 9.07%, O=c1c2c([N+](=O)[O-])cc([N+](=O)[O-])cc2sn1Cc1ccccc1 31%, CCOC(=O)C(=CNc1ccc(O)c(C(=O)OC)c1)C(=O)OCC 17%, Cc1c(C(=O)COC(C)(C)C)[nH]c2ccccc12 8.87%, O=C(NNC1OC(CO)C(O)C(O)C1O)c1cccc(Br)c1 (centres undefined) 0.41%, CC(=O)Nc1ccc(N/C=C/C(=O)C(C)(C)C)cc1 7.27%, COc1ccc(N/C=C/C(=O)C(C)(C)C)cc1 16.3%, O=C(O)CCCn1ccc2cc(S(=O)(=O)N3CCCC3)ccc21 4.17%, Cc1cc(Br)ccc1OCCN1CCCC1 31.4%, Clc1ccc(OCCCN2CCCCC2)c(Br)c1 27.6%, Cc1cc(Br)ccc1OCCOCCN1CCCC1 21.4%, CC1CCN(CCCOc2ccc(Cl)cc2Br)CC1 20.7%, CCC(=NCc1ccccc1)C1=C(O)C(C(=O)OC)C(C)(C)CC1=O (centres undefined) 2.32%, CCCCC(=Nc1ccc(N)cc1)C1=C(O)C(C(=O)OC)C(C)(C)CC1=O (centres undefined) 28.1%, COC(=O)C1C(O)=C(C=Nc2ccccc2)C(=O)CC1(C)C (centres undefined) -0.8%, COC(=O)C1C(O)=C(C=Nc2ccc3ccccc3c2)C(=O)CC1(C)C (centres undefined) 4.62%, CCCC(=Nc1ccccc1)C1=C(O)C(C(=O)OC)C(C)(C)CC1=O (centres undefined) -1.06%, CCCC(=O)C1=C(O)C(C(=O)OC)C(C)(C)CC1=Nc1ccc(N)cc1 (centres undefined) 7.34%, CC(C)Cn1c(N)c(/C=N/NC(=O)c2ccc(Cl)cc2)c(=O)n(C)c1=O 14.9%, Cc1cccc(CNc2ccc(C(CC(N)=O)NC(=O)c3ccccc3)cc2[N+](=O)[O-])c1 (centres undefined) -3.89%, O=C(CSc1nccn1-c1ccc(Cl)cc1)N1CCCc2ccccc21 4.77%, Cc1ccc(NC(=O)N2CCCc3ccccc32)cc1C 3.97%, Cc1ccc2nc(C)cc(C(=O)OCC(=O)Nc3cccnc3Cl)c2c1 5.5%, COC(=O)c1ccc(Oc2coc3cc(OCc4ccc([N+](=O)[O-])cc4)ccc3c2=O)cc1 -3.99%, CCN1CCN(CCNC(=O)Cn2c(=O)c3cccn3c3ccc(F)cc32)CC1 13.8%, C#CCNC(=O)C1=C[C@@H](C2CCCCC2)C[C@@H](OCCCCO)O1 6.51%, C=CCn1c(SCCNC(C)=O)nc2cc(-c3ccccc3)sc2c1=O -6.43%, CCN(CC)C(=O)/C=C/c1ccccc1 10.4%, CCN(CC)CCOC(=O)/C=C/c1ccccc1 8.82%, COc1cccc(CNC(=O)CCC2CCCN(C(=O)c3ccc(C)nc3)C2)c1 (centres undefined) -7.59%, O=C1NC(=S)N/C1=C\c1ccccc1OCc1ccc(C(=O)O)cc1 7.81%, CN1C(=O)S/C(=C\c2ccccc2OCc2ccc(C(=O)O)cc2)C1=O 7.03%, CCCCC(=O)Nc1nn(CC(C)C)c2nc3ccccc3cc12 -1.14%, Cc1cccc(N2C(=O)CCC2=O)c1 7.43%, Cc1cccc(N2N=C(C(=O)O)CCC2=O)c1 -5.61%, Cc1nnc2ccc(N3CCN(c4cccc(C(F)(F)F)c4)CC3)nn12 5.89%, COCC(=O)N1CCN(c2cccc(C(F)(F)F)c2)CC1 4.48%, Cc1cc(=O)c(C(=O)O)nn1-c1cccc(C(F)(F)F)c1 6.55%, OCCN(Cc1ccccc1)Cc1cccc(C(F)(F)F)c1 16.5%, FC(F)(F)c1cccc(N2CCc3cn[nH]c32)c1 12.6%, CCOc1cccc(CN2CCN(c3cccc(C(F)(F)F)c3)CC2)c1O 0.147%, COC(=O)c1sccc1NC(=O)CN(C)NS(=O)(=O)c1ccc([N+](=O)[O-])cc1 -4.11%, CNC(=S)NCCCc1ccccc1 8.61%, C/C=C(\C)C(=O)OC1[C@H](OC(C)=O)C2(CO)C(CC1(C)C)C1=CCC3C4(C)CCC(O[C@@H]5O[C@H](C(=O)O)[C@@H](O[C@@H]6O[C@H](CO)[C@@H](O)[C@H](O)[C@H]6O)[C@H](O)[C@H]5O[C@H]5O[C@H](CO)[C@@H](O)[C@H](O)[C@H]5O)[C@](C)(CO)C4CCC3(C)[C@]1(C)C[C@H]2O (some centres undefined) 1.06%
